An excerpt weighted towards active compounds, which were near 3.8% of everything screened.
TSG101-PTAP inh = blocks PTAP binding to human TSG101, validation; Q99816; Fluorescence polarization, FITC-PTAP peptide/Tsg101, 20 min; Potency, µM (series often up to 115 µM), actives largely listed as inhibitors; 44,000 tested, under 10 active; AID 1347069; further: potency means the concentration at half of the fitted maximal effect; 0% is about no effect
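qHTS FP binding, 20 min r.t.: 10 uM Tsg101 domain + 50 nM FITC-PTAP peptide, pH 7.5 HEPES buffer with TCEP and EDTA.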
DRV1 agonist = agonists of human resolvin D1 receptor DRV1 (GPR32) | CHO-K1 GPR32 beta-arrestin PathHunter luminescence, 90 min; zero percent set by DMSO-only wells | O75388 | 2.5% of 48,000 active | activation, % at 76.9 µM | AID 1346428;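 active means activation of at least 60% and not above a set upper limit, about 1 call in 100 departs from these limits; inconclusive means activation of 40% to 60%, or above that upper limit; inactive means activation under 40%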; further: 0% is about no effect
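Engineered CHO-K1 line co-expressing GPR32-ProLink and EA-beta-arrestin. Compound treatment lasted 90 min at 37 °C. Luminescence was recorded after 1 h with substrate at ambient temperature, relative to DMSO basal wells.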
B2AR arrestin ag = agonists recruiting beta-arrestin to human beta2-adrenergic receptor. HTLA Tango cells, beta-arrestin recruitment, luciferase luminescence, 18 h. Potency, µM (top dose mostly 46.1 µM), most hits filed as activators. 44,000 tested, under 10 active;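 further: potency means the concentration at half of the fitted maximal effect; 0% = DMSO and full agonism = EC100 isoproterenol or metaproterenol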
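Receptor–beta-arrestin recruitment read by tTA-responsive luciferase: compound titrations (up to 46 µM) incubated 18 h with Tango cells, then luminescent substrate 15 min at room temperature. Concentration-response fits classified by r2, efficacy and activity.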
NTMT1 inhibitor = NTMT1 methyltransferase inhibition; NTMT1 MTase-Glo SAH luminescence, purified enzyme; Q9BV86; Potency, µM (top dose mostly 114 µM), inactives show at the highest dose activity change, negative = inhibition, actives largely listed as inhibitors; 2.5% of 59,000 active;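 further: potency means the concentration at half of the fitted maximal effect; plate controls were DMSO vehicle for no effect and no enzyme for full effect; nearly all actives have a fitted effect of over 65% in size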
Target sequence (Q9BV86 whole entry, looked up): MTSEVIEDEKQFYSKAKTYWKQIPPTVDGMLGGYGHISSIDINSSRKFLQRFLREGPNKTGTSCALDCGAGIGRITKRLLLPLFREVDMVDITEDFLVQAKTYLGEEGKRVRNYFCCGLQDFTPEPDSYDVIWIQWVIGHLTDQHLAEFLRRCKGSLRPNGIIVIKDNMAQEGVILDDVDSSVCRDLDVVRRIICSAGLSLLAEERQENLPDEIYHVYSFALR
SKOV3 invasion = blocks SKOV3ip1 adhesion and invasion in omental model | 0.1% of 46,000 active | Potency, µM (doses to about 45.8 µM), inactives show at the highest dose activity change, negative = inhibition, actives largely listed as inhibitors | SKOV3ip1-GFP adhesion/invasion on 3D omental model, fluorescence;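 further: potency means the concentration at half of the fitted maximal effect; plate controls were DMSO wells for no effect and tomatine positive control wells for full effect; nearly all actives have a fitted effect of over 65% in size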
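Primary human omental fibroblast/mesothelial 3D culture pre-formed 48 h. SKOV3ip1-GFP cells added with compounds (0.36-46 umol/L), incubated 2 h RT/16 h 37 C, fixed; GFP cells quantified at 488/509 nm.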
GALK inhibitor = inhibits human galactokinase. 44,000 tested, under 10 active. recombinant GALK, Kinase-Glo ATP luminescence, 1 h. P51570. Potency, µM (series often up to 57.5 µM), for the others: at the highest dose activity, negative = inhibition, most hits filed as inhibitors;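 further: plate controls were full GALK reaction for no effect and reaction lacking GALK for full effect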
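Reactions with and without enzyme served as controls. GALK at 5 nM phosphorylates 100 uM galactose using 35 uM ATP (HEPES pH 8.0, Mg2+) for 1 h at RT, with luminescence read 10 min after adding Kinase-Glo Plus.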
* hit, by the source's call; i = inactive; ? = inconclusive; nt = no result shown; ! = a repeat was not active; [ ] = another dose, or the depositor's remark. Unless noted, the call rests on the fitted dose curve; in most records, active means well fitted curve in the direction sought with a large enough effect; inconclusive means small, poorly fitted or top-dose-only effect, or another doubt; inactive means no such curve, though single readings can be large; an effect the other way counts as inactive or inconclusive.

SMILES	TSG101-PTAP inh	DRV1 agonist	B2AR arrestin ag	NTMT1 inhibitor	SKOV3 invasion	GALK inhibitor
COc1ccc(Cl)cc1NC(=O)CN(c1cc(C)cc(C)c1)S(=O)(=O)c1c(C)n[nH]c1C	i	45	i	6%	57%	-2%
Cc1ccc(NC(=O)C2CCCN(C(=O)c3cnn(-c4ccc(F)cc4)c3-n3cccc3)C2)c(Cl)c1 (stereo unspecified)	i	-2	i	6%	-1%	0%
N#C/C(=C\c1ccc(-c2cc(Cl)ccc2Cl)o1)C(=O)Nc1ccccc1C(=O)O	i	111*	i	10µM*	-30%	0%
CCOC(=O)c1c(NC(=O)c2ccc(S(=O)(=O)N3CCC(C)CC3)cc2)sc2c1CCN(C(C)C)C2	i	78*	i	9%	i	2%
CCN1CCC(N(Cc2ccc3c(c2)OCO3)C(=O)Nc2ccc(Br)c(C)c2)CC1	i	80*	i	?	?	3%
Cc1cc(C)cc(N(CC(=O)Nc2ccc(C)cc2Cl)S(=O)(=O)c2c(C)[nH]c(=O)[nH]c2=O)c1	i	79*	i	19%	-2%	9%
Cc1ccc(N(CC(=O)Nc2ccc(C)c(F)c2)S(=O)(=O)c2c(C)n[nH]c2C)cc1	i	102*	i	2%	0%	8%
COc1ccc(OC)c(NC(=O)CSc2c3c(nc4ccccc24)CCCC3)c1	i	-25	i	-14%	?	8%
CC1(C)C2CC[C@]3(C)C(C(=O)C=C4[C@H]5C[C@@](C)(C(=O)O)CC[C@]5(C)CC[C@]43C)[C@@]2(C)CC[C@@H]1O (stereo partly specified)	nt	nt	nt	13%[29.8 µM]	nt	nt
Cc1ccc(-n2ncc3c(NCCCN4CCOCC4)ncnc32)cc1Cl	i	14	i	?	0%	-1%
COc1ccccc1C(=O)NCCc1csc(-c2ccc(C(F)(F)F)cc2)n1	i	12	i	-2%	4%	2%
Cc1ccc(C)c(NC(=O)c2nc(S(=O)(=O)Cc3ccc(F)cc3)ncc2Cl)c1	i	8	i	21%	11µM*	-2%
CCn1c(=O)cc(SCC(=O)NCc2ccc(C)cc2)c2ccccc21	i	69*	i	?	-10%	10%
Cc1ccccc1-c1nc2cc(NC(=O)Cc3ccc(Cl)cc3)ccc2o1	i	118*	i	6%	i	-2%
O=C(Nc1cccc(Cl)c1)c1cc(-c2ccccc2)on1	i	18	i	-4%	5%	2%
Cn1cc(/C=C2\C(=O)Nc3cccnc32)c2ccccc21	nt	nt	nt	45µM*	nt	nt
CCC(c1ccc(O)cc1)C(CC)c1ccc(O)cc1 (stereo unspecified)	nt	nt	nt	?	-21%	nt
CCOc1ccc(CCNC(=O)c2ccc3c(c2)N(Cc2ccc(C)cc2)CCS3)cc1	i	-21	i	1%	1%	-1%
COc1cccc2cc(C(=O)N3CCN(c4cc(C)ccc4C)CC3)c(=O)oc12	i	8	i	0%	i	6%
O=C(c1ccccc1F)N1c2nc(-c3ccco3)nn2C2(CCCCC2)[C@@H]2CCCC[C@@H]21	i	-48	i	50µM*	i	-5%
O=C(CC(=O)Nc1ccccc1F)Nc1ccc2nc3n(c(=O)c2c1)CCCCC3	i	-15	i	?	i	6%
COc1ccccc1N1CCN(C(=O)c2cc(CC(C)C)on2)CC1	i	22	i	nt	32%	-6%
Cc1ccc(-c2nc(NC(=O)CSc3cc(C)c4ccccc4n3)ns2)cc1	i	2	i	40µM*	-3%	0%
Cc1ccccc1-n1c(SCC(=O)Nc2ccc(Cl)cc2Cl)nc(O)cc1=O	i	-5	i	-15%	3%	4%
Cc1ccc(Nc2nc(N)nc(CSc3nc4ccccc4s3)n2)cc1	i	83*	i	5%	i	0%
CCN(CCCc1ccccc1)CCCc1ccccc1	nt	31	nt	?	nt	nt
O=C(CSc1ncc(S(=O)(=O)c2ccc(Cl)cc2)c(=O)[nH]1)Nc1cccc(C(F)(F)F)c1	i	113*	i	?	-6%	3%
Cc1cc(Nc2cccc(Cl)c2)nc2ccc(NC(=O)c3cccnc3)cc12	i	60*	i	?	i	-9%

High-throughput results (PubChem BioAssay)
